# According to ChEMBL document CHEMBL3433997, “St. Jude Leishmania screening dataset” (2016):
# Legend:
# Assay type in all cases: functional
# [1] = target: Solute carrier family 2, facilitated glucose transporter member 1 (Homo sapiens) (UniProt P11166); experiment: ST_JUDE_LEISH: Cytotoxicity at 2uM final concentration against transgenic Leishmania Mexicana promastigotes LmGLUT1 that are glucose transport deficient and complemented with the human glucose transporter GLUT1. Activity is measured by DNA content using SYBR green in vitro
# Chain of Solute carrier family 2, facilitated glucose transporter member 1 (Homo sapiens) (P11166 whole entry): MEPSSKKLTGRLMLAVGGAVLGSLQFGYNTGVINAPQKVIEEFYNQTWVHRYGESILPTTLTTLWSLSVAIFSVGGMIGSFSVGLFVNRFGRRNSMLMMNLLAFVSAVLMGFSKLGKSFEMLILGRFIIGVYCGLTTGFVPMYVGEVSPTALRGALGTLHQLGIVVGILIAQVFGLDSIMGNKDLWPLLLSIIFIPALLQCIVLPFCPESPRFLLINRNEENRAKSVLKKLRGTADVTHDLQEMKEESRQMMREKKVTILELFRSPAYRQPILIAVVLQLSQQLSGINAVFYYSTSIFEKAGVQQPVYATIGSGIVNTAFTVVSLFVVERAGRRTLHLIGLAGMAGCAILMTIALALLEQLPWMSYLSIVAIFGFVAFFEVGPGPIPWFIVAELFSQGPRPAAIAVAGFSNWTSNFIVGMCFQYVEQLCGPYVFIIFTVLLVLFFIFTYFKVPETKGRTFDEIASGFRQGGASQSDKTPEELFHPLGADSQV
# [2] = target: Hexose transporter 1 (Plasmodium falciparum) (UniProt O97467); experiment: ST_JUDE_LEISH: Cytotoxicity at 2uM final concentration against transgenic Leishmania Mexicana promastigotes LmPfHT that are glucose transport deficient and complemented with the Plasmodium falciparum hexose transporter. Activity is measured by DNA content using SYBR green in vitro
# [3] = target: Glucose transporter (Leishmania mexicana) (UniProt O61059); experiment: ST_JUDE_LEISH: Cytotoxicity at 2uM final concentration against transgenic Leishmania Mexicana promastigotes LmGT2 that are glucose transport deficient and complemented with the L. Mexicana glucose transporter 2. Activity is measured by DNA content using SYBR green in vitro
SMILES,inhibition [1] [%],inhibition [2] [%],inhibition [3] [%]
N#Cc1ccc(-n2cc(C(=O)Nc3ccc4c(c3)CCN(C3CCC3)CC4)c(C(F)(F)F)n2)cc1,7.01,6.79,4.42
COCCn1c(-c2cccc(Cl)c2)nn(-c2ccc([N+](=O)[O-])cc2C#N)c1=S,3.84,-0.81,3.5
CCc1ccc(C2CCN(CCCCNC(=O)c3ccc(-c4ccc(Cl)cc4)cc3)CC2)c(O)c1,0.23,2.44,2.8
Clc1ccc(Cl)c2[nH]c(CNCCCNc3nc4ccccc4[nH]3)cc12,0.92,2.67,1.29
Cc1cc(C(=O)Nc2ccc3c(c2)CCN3C2CCN(Cc3csc4ccccc34)C2)no1 (stereo unspecified),0.87,-2.02,1.87
CN(CCCc1c[nH]c2ccccc12)CCC1CCC(NC(=O)/C=C/c2ccc(Cl)c(Cl)c2)CC1 (stereo unspecified),3.61,2.63,1.8
CC(=O)N/N=C/[C@H](CCc1ccccc1)NC(=O)[C@H](CC(C)C)NC(=O)c1ccc(F)cc1,6.34,4.34,4.68
O=C(Nc1ccc(Cn2nc(Cl)c(N3CCCNCC3)cc2=O)cc1)c1ccc(-c2ccccc2)cc1,7.36,5.68,4.52
Cc1cc(N2C(N)=NC(N)=NC2(C)C)ccc1Cl,0.08,-0.81,-0.97
O=C(NC1CCCCC1)N(Cc1cccc(-c2ccc(CNC3CCCC3)cc2)c1)C1CCN(Cc2ccccc2)CC1,16,14.6,9.9
Cc1cccc(-c2ccc3c(c2)CC(NCc2cccc(-n4ccnc4)c2)C3)c1 (stereo unspecified),31.8,41.4,26.6
COc1ccc(C(C(=O)NC2CCN(C[C@H](O)c3ccnc4ccc(OC)cc34)CC2)N2CCc3ccccc3C2)cc1 (stereo partly specified),2.66,2.33,2.69
